Compound activity: PubChem, Buhrlage Lab, Dana-Farber Cancer Institute and Novartis Institutes for BioMedical Research (Cambridge, Mass)
Most compounds without a hit are left out; they make up all but 13% or so of the library.
USP30 block – blocks human USP30 ubiquitin-rhodamine cleavage. Q70CQ3. purified USP30, Ub-rhodamine cleavage fluorescence. inhibition, % at 25 µM. hit rate 5.3% among 47,000. AID 1645860
USP10 inh – blocks human USP10 ubiquitin-rhodamine cleavage; Q14694; purified USP10, Ub-rhodamine fluorescence, 60 min; inhibition, % at 20 µM; hit rate 1.1% among 47,000; AID 1645856
USP28 inh – blocks human USP28 ubiquitin-rhodamine cleavage | Q96RU2 | purified USP28, Ub-rhodamine cleavage fluorescence, 30 min | inhibition, % at 25 µM | hit rate 3% among 47,000 | AID 1645857
USP8 block – human USP8 deubiquitinase inhibition. hit rate 4.2% among 47,000. purified USP8, Ub-rhodamine cleavage fluorescence, 30 min. AID 1645853. P40818. inhibition, % at 20 µM
USP17 inh – human USP17-like deubiquitinase inhibition | A8MUK1 | purified USP17, Ub-rhodamine cleavage fluorescence, 3 h | inhibition, % at 50 µM | hit rate 6.5% among 47,000
Target sequence (A8MUK1 whole entry, looked up): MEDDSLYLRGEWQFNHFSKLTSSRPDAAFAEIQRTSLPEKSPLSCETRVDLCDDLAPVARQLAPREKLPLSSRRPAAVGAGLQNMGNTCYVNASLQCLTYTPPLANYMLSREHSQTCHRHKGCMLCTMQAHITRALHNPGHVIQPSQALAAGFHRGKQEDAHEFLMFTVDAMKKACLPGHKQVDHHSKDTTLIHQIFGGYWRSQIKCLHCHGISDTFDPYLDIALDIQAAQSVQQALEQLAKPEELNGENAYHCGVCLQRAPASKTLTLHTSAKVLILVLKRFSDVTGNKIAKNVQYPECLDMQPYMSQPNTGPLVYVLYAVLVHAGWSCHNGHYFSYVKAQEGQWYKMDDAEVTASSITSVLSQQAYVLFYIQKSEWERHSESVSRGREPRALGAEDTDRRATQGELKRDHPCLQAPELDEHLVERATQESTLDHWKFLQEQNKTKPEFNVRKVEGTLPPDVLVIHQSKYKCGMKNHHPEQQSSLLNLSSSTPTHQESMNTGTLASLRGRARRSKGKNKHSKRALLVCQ
An asterisk follows results filed as active; / = not tested or not shown. Rule as the data show it: active = inhibition above about 30%; inactive = the rest.

SMILES	USP30 block	USP10 inh	USP28 inh	USP8 block	USP17 inh
CCOc1cc(NC(=O)C2CC2)c(OCC)cc1NC(=O)c1cccs1	14	0	6	0	21
COc1ccc(-c2nn(-c3ccccc3)cc2/C=C(/C#N)c2ccccc2)cc1OC	-26	5	-7	0	-7
N#Cc1ccc(C(=O)Nc2ccc3c(N4CCCC4)ncnc3c2)cc1	-12	-2	-2	23	31*
COc1ccc(Cl)cc1NC(=O)c1cc(-c2ccccn2)n[nH]1	-34	47*	-11	84*	61*
CC(=O)Nc1cccc(C(=O)N(Cc2ccco2)C2(C(=O)Nc3c(C)cccc3C)CCCCC2)c1	-7	-5	-4	-6	-7
CCC(C)C1NC(=O)C(C)NC(=O)C(Cc2ccccc2)N(C)C(=O)C2CCCN2C(=O)c2ccccc2NC1=O (stereo unspecified)	-64	-6	0	-21	-18
COc1ccc(NC(=O)Cc2ccccc2F)cc1S(=O)(=O)N1CCCCC1	8	0	10	3	/
Cc1nc(CNC(=O)C(C)Oc2ccccc2Cl)cs1 (stereo unspecified)	10	-2	-6	0	-1
O=C1c2ncccc2N(S(=O)(=O)c2cccc(F)c2)C[C@@H]2C[C@]12c1ccccc1	2	-1	3	10	0
CCn1c(CN2CCOCC2)nnc1SCC(=O)c1ccccc1	6	1	5	2	9
CCc1ccc(-n2c(=O)c3ccccc3n(CC(=O)NC3CCCC3)c2=O)cc1	52*	9	31*	5	62*
Cc1ccc2c(CNCCc3ccccc3C)c(C(=O)O)n(Cc3ccccc3C)c2c1	-82	0	-19	-1	-35
CC(=O)c1ccc(N2CCN(C(=O)c3sc(N4CCCC4=O)nc3C(C)C)CC2)cc1	13	-2	0	-33	-4
Cc1cccc(OCC(=O)Nc2onc3c2CCCC3)c1	12	2	20	7	2
Cc1nc(C2(C)CCCN(C(=O)c3ccccc3)C2)nc2c1CC(=O)N2C (stereo unspecified)	-11	2	3	5	9
CCN(CC)S(=O)(=O)c1ccc2c(c1)nc(CCC(=O)Nc1ccc(C)c(Cl)c1)n2CC	39*	-2	-5	-15	-12
Cc1ccc2[nH]c3c(=O)n(CCc4ccccc4)cnc3c2c1	30	12	-3	32*	12
CSc1cccc(NC(=O)c2ccc3nncn3c2)c1	-1	-4	-6	2	-3
O=C1CC(C(=O)Nc2ccccc2F)N=C(N2CCN(c3ccc(F)cc3)CC2)N1 (stereo unspecified)	0	3	-3	15	3
O=c1cc(Nc2ccc(F)c3ccccc23)[nH]c(=O)[nH]1	17	2	8	-126	7
COc1ccc(N2CCn3c(SCC(=O)Nc4cccc(F)c4)nnc32)cc1	34*	12	9	31*	37*
C=C[C@]1(C)C=C2C(=O)[C@]3(O)OC(=O)[C@@]4(CCCC(C)(C)[C@H]34)[C@@]2(O)CC1	25	19	24	20	69*
COc1ccc(CNc2ccc(-c3ccccc3)nn2)cc1	18	8	11	3	37*
COc1ccc(-c2ocnc2C(=O)Nc2ccc(C)c(F)c2)cc1OC	23	-1	5	6	10
COc1ccc(CCNc2nccn(-c3ccc4c(c3)OCO4)c2=O)cc1OC	5	0	4	-28	-3
SMILES	USP30 block	USP10 inh	USP28 inh	USP8 block	USP17 inh
OCc1nc2ccccc2n1CC(O)COc1ccc(OCc2ccccc2)cc1 (stereo unspecified)	-39	0	-3	2	0
O=C(CCc1ccccc1)N(CC1CCCO1)c1nc2ccccc2s1 (stereo unspecified)	56*	3	22	6	21
Cc1ccc(CNC(=O)Cn2c(=O)n(C3CC3)c(=O)c3nscc32)cc1	-7	-1	-2	-1	1
CCN(Cc1ccccc1)S(=O)(=O)c1ccc(C(=O)Nc2ccc3c(c2)OCCO3)cc1	40*	10	60*	22	10
Cc1ccc(NC(=O)CSc2nnc(-c3ccncc3)o2)cc1F	6	0	-5	-3	46*
COc1ccc(NC(=O)Cn2c(=O)n(CCCC(=O)NC3CCCC3)c(=O)c3cc(Cl)ccc32)c(OC)c1	31*	31*	0	7	22
Cn1c(=O)c2c(nc(CN3CCN(c4ccccc4)CC3)n2CCN2CCOCC2)n(C)c1=O	-3	0	-2	-1	-5
O=c1ccc(-c2nc(-c3ccncc3)no2)cn1Cc1noc(-c2ccccc2)n1	-180	-7	-47	53*	-24
O=C(NC1CC1)c1nnn(-c2ccc(Cl)cc2)c1-c1cccnc1	-4	2	-5	-61	-9
COc1ccc(NC(=O)C(C)n2c(=O)cc(-c3ccccc3)c3c(C)nn(C)c32)cc1OC (stereo unspecified)	31*	0	7	2	19
CCOC(=O)c1[nH]c2c(c1Cc1ccccc1)C(=O)CC(C)(C)C2	0	1	-12	4	42*
NS(=O)(=O)c1ccc(NC(=O)c2ccc3ncsc3c2)cc1	3	0	15	-2	17
Cc1nnc(-c2c(S(=O)(=O)NC3CCCCC3)c(C)n(C)c2C)o1	-21	-2	-7	-9	-17
O=C(Cc1nc(-c2ccccc2)n[nH]1)Nc1ccc(F)cc1F	-21	-5	-6	-1	-19
O=C(Cc1cccc2ccccc12)N1CCC(Cc2ccccc2)CC1	44*	17	4	10	20
CCc1ccc(C2NC(=O)NC(C)=C2C(=O)c2ccc(Cl)cc2)cc1 (stereo unspecified)	5	13	3	-13	3
CCc1nc2cc(-c3noc(-c4ccnn4C)n3)ccc2o1	-36	0	3	-19	-13
Cc1nc(C2CCN(S(C)(=O)=O)CC2)nc2c1CCC(=O)N2CC1CCCCC1	-21	-4	-18	-14	-20
Cc1ccc(S(=O)(=O)NCCn2c(N)c(C#N)c3nc4ccccc4nc32)cc1	-154	-10	-46	65*	40*
CC(C)c1cccc(OCCOCCN2CCNCC2)c1	21	-3	48*	8	8
COc1ccc(CNC(=O)c2ccc(-c3nnc(-c4ccccc4)o3)cc2)cc1OC	42*	-2	10	14	25
O=C(COc1ccc(Cl)cc1Cl)Nc1ccc2[nH]c(=O)[nH]c2c1	66*	31*	47*	51*	35*
Cc1nc2c(nnn2C[C@@H]2CCCN(C(=O)c3cccc(F)c3)C2)c(=O)[nH]1	0	1	-7	13	-1
CCn1cc2c(n1)c(=O)n(Cc1ccccc1)c(=O)n2CC(=O)Nc1ccc(OC)cc1	39*	47*	2	68*	80*
N#Cc1ccc(S(=O)(=O)Nc2ccccc2Oc2ccccc2)cc1	18	12	17	-9	12
